Experimental data reported in ChEMBL document CHEMBL4513216, “Probing the Open Global Health Chemical Diversity Library for Multistage-Active Starting Points for Next-Generation Antimalarials” (ACS Infect Dis, 2020).
Hit rate of the full screen: of about 69,000 compounds, about 8,600 (12%) showed an effect of 50% or more. The sample holds strong results, similar compounds and a random draw of the others, so the mix is not that of the screen.

Tested on: Plasmodium berghei
Test: Screen against P. berghei liver stage (PbLuc), transformed with Luciferase, at 10uM
Format: functional, HepG2
Settings: tested at 10 uM

| Compound | INHIBITION [%] |
| --- | --- |
| Cn1ccc(CN2CCC(c3ccccc3)CC2)cc1=O | 38 |
| CCCc1cc(=O)[nH]c(-c2ccccc2CN(C)CCn2cccn2)n1 | 16.1 |
| CCOCC1CN(C(=O)[C@H]2CCCO2)Cc2nnn(CC3CC3)c21 (some centres undefined) | 57.1 |
| COc1c(C(=O)NC(C)Cc2ccccc2Cl)c(C)nn1C (centres undefined) | 17.5 |
| c1cnc(N2CCCC(NCc3ccc(-n4ccnc4)cc3)C2)nc1 (centres undefined) | 60.4 |
| Cc1cccc(CN2C[C@@H]3COC[C@]3(CNC(=O)N3CCCC3)C2)n1 | 21 |
| CN(C)c1cc(C(=O)NCCc2nnc(-c3ccco3)[nH]2)ccn1 | 17.4 |
| COCC(=O)N1CCO[C@]2(CCC[C@H]2COC)C1 | 62.9 |
| CN(C1CCN(c2ccccn2)CC1)S(=O)(=O)c1ccc(F)cc1 | 8.13 |
| Cc1nc2c(C#N)cnn2c(C)c1CCC(=O)N(C)C1CC1 | 28.5 |
| N#Cc1ccc(F)c(CNC(=O)NCCC(=O)NC2CCCC2)c1 | 22.5 |
| O=c1[nH]c2csnc2c(=O)n1Cc1ccc(Br)cc1 | 29.1 |
| c1ccc2c(c1)CCN(c1ncnc3sc4c(c13)CCNC4)C2 | 38.2 |
| O=C(O)C(c1ccc(O)cc1)N1CCC(N2CCSCC2)CC1 (centres undefined) | 18.6 |
| COc1ccc(F)cc1S(=O)(=O)NCC(O)c1sccc1C (centres undefined) | 16.9 |
| Cc1n[nH]c(C)c1S(=O)(=O)N(C)Cc1nn(C)c(Cl)c1Cl | 23.8 |
| FC(F)(F)Cn1ccnc1CNCC1CCCN1c1cccnn1 (centres undefined) | -2.53 |
| Cc1cc(Br)c2c(c1)C1(CC(=O)Nc3c1cnn3C(C)C)C(=O)N2 (centres undefined) | -34.8 |
| CCOCc1nc2c(c(NC(CC)c3cccnc3)n1)CCNCC2 (centres undefined) | 53.5 |
| CN1CCN(c2cc(CNC(=O)c3cnccn3)ccn2)CC1 | 35.3 |
| COCCCN(C)c1cc(C(F)(F)F)nc(-c2cccnc2)n1 | 59.4 |
| CNc1cccc(C2CCCN(C(=O)c3coc(C)n3)C2)n1 (centres undefined) | 41.2 |
| Cn1cc(CN2CC(C(=O)Nc3ccccc3)C3(CCOCC3)C2)cn1 (centres undefined) | 48.2 |
| CN1CCN(S(=O)(=O)c2ccc(Sc3nccn3C)nc2)CC1 | 46.1 |
| CC(NC(=O)NCCn1ccnc1)c1ccc2c(c1)OCCCO2 (centres undefined) | -9.37 |
| Cc1nc(C(C)NC(=O)c2cn(C/C=C/c3ccccc3)nn2)n[nH]1 (centres undefined) | 29.1 |
| CN(C)CCn1c(=O)n(C)c(=O)c2ccccc21 | -40.3 |

| Compound | INHIBITION [%] |
| --- | --- |
| Cc1ccc(CN(Cc2ccncc2)C2CCN(C)CC2)s1 | -6.73 |
| O=C(C1NCCc2[nH]cnc21)N1CCC2(CC1)CNc1ccccc12 (centres undefined) | -15.8 |
| O=C(c1cscn1)N1CCc2ncc(Cn3cncn3)n2CC1 | 38.1 |
| CCNc1cc2c(nn1)CCN(C(=O)C1Cc3ccccc3O1)C2 (centres undefined) | 18.6 |
| CCS(=O)(=O)CCSc1ccc(Br)cc1 | -59.8 |
| Cc1cnn(CCNCc2csc(-c3ccco3)n2)c1 | -4.9 |
| CN1C[C@@H](C(=O)NC(C)(C)C)[C@@]2(CCc3ccccc3C(=O)N2)C1 | 16.5 |
| Cc1nc(CN2Cc3nccn3CC(CN3CCCC3)C2)cs1 (centres undefined) | -29.3 |
| COCCC1(CNC(=O)Nc2ccc(-n3ccnn3)cc2)CCC1 | -12.2 |
| Cc1nc(C(=O)N(C)CC(F)(F)C(F)(F)F)c2ccccn12 | 3.03 |
| Cc1ccc(F)c(C(=O)N2CCC(Nc3ccc(C)nn3)CC2)c1 | -15.5 |
| O=C(CN1CC(c2nc(-c3ccco3)no2)C1)NCCc1ccccc1 | -63.6 |
| Cc1cc(C)c2c(N3CCCN(C(=O)C4CCC4)CC3)ncnc2n1 | 30.9 |
| O=C(Cc1ccc(O)cc1)N1CCCC(O)(CN2CCOCC2)CC1 (centres undefined) | 30.4 |
| COC(=O)N1CCCN(Cn2nc(C)c(Br)c2C)CC1 | 13 |
| CCOC(=O)CSc1nnc([C@@H](N)C(C)CC)o1 (some centres undefined) | -30.6 |
| Cc1cccn2c(CNC(C)CCn3cccn3)cnc12 (centres undefined) | 32.3 |
| CCN1CCN(c2ccc(CNC(=O)c3cnn(C)c3C)cn2)CC1 | -15.5 |
| CCSc1ncc(CN2C[C@@H]3CC[C@H]2CN(C2CCOCC2)C3)cn1 | 48.5 |
| CCCc1n[nH]c(C2CN(C(=O)c3cc(C4CC4)on3)CCO2)n1 (centres undefined) | 14 |
| O=C1NCCCCC1SCc1coc(-c2cccc(F)c2)n1 (centres undefined) | -16.1 |
| Cn1cc(NS(=O)(=O)c2ccc(C(F)(F)F)cc2)ccc1=O | 60.5 |
| Cc1nc(NC(=O)C(C)N(C)Cc2ccc3c(c2)OCO3)sc1C (centres undefined) | 46.3 |
| Cc1oncc1C(=O)N1CC[C@H]2[C@@H]1CCC(=O)N2CC1CCOCC1 | 56.4 |
| CCc1cc(NCCCOC2CCN(C)CC2)ncn1 | 25.5 |
| O=C(Cc1cccs1)NCC1(O)CCSCC1 | -24.5 |
| CN(CC1(O)CCCN(c2ccccn2)C1)C(=O)CC1CCOCC1 (centres undefined) | -51.4 |
